Source: PubChem BioAssay AID504467 (National Center for Advancing Translational Sciences (NCATS), 2011)
The campaign covered roughly 330,000 compounds. About 7,700 (2.3%) were called active. Not shown: some 26% with an inconclusive outcome. Calls follow the shape of the dose curve; as a rule, active = well fitted inhibition curve with a large enough effect; inconclusive = small, poorly fitted or top-dose-only effect, or effect the other way; inactive = flat fitted curve, though single readings scatter. Only a selection was taken, and actives are over-represented in it overall.

Assay: qHTS screen for small molecules that inhibit ELG1-dependent DNA repair in human embryonic kidney (HEK293T) cells expressing luciferase-tagged ELG1; also: nearly all actives have a fitted effect of over 55% in size
Details: HEK293T ELG1-luciferase reporter, luminescence, 16 h, DNA damage induced by 5-fluorouridine; series mostly up to 46.1 µM; activity change, negative = inhibition: at the top concentration
Method in brief: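 Quantitative HTS, concentration-response format. 2,000 cells/well co-treated with 5-fluorouridine and compound, 16 hr in 5% CO2 at 37 °C; ONE-Glo luminescence read after 30 min.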
% is scaled to controls: 0 for no effect and ±100 for the full control effect; potency is read from the fitted curve at half-maximal effect.

Compound	activity change, negative = inhibition	Potency
CCOC(=O)c1c(-c2ccccc2)csc1NC(=S)NC(=O)c1ccccc1	-14% (inactive)	–
O=C(NCc1ccccc1CN1CCCC1)C1CCN(S(=O)(=O)c2ccc(Cl)cc2)CC1	10% (inactive)	–
O=C(NC1CCN(Cc2ccccc2)CC1)c1c(F)cccc1F	18.7% (inactive)	–
COc1ccc(CCNC(=O)COC(=O)c2cnc(Cl)c(Cl)c2)cc1	14.7% (inactive)	–
CCN(C[C@H]1N[C@@](CC)(C(=O)OC)[C@H]2C(=O)N(Cc3ccccc3)C(=O)[C@@H]12)S(=O)(=O)c1ccccc1	-17% (inactive)	–
CC1CC(C)CN(CCCNC(=O)c2csc3c2CCCCC3)C1 (stereo not drawn)	-3.73% (inactive)	–
C[C@H]1CN([C@@H](C)CO)C(=O)Cc2cc(NC(=O)Cc3ccccc3)ccc2O[C@H]1CN(C)S(=O)(=O)c1cccs1	-24.8% (inactive)	–
O=C(CCS(=O)(=O)Cc1ccccc1)Nc1ccc2c(c1)OCCO2	21.4% (inactive)	–
CCC(C)Sc1nc2c(c(=O)[nH]c(=O)n2C)n1CC(O)COc1cccc2ccccc12 (stereo not drawn)	–	8.2 µM (active)
COc1ccc(C(=O)NCc2nnc(SCC(=O)NC3=NCCS3)n2C)cc1	-4.54% (inactive)	–
O=C1C=C(c2cc(C(F)(F)F)cc(C(F)(F)F)c2)C[C@@H](c2ccc3c(c2)OCO3)C1	6.59% (inactive)	–
Cc1ccnc(N2CCCC(C(=O)Nc3cc(F)ccc3C)C2)n1 (stereo not drawn)	-12.3% (inactive)	–
Cc1cc(-n2nc(C)cc2C)n2nc(C)c(-c3ccccc3)c2n1	-15.9% (inactive)	–
CCCNC(=O)CCc1c(C)nc2c(c(C)nn2-c2ccc(C)cc2)c1C	-24% (inactive)	–
COc1ccc(/C=C2\CCCC3C2=NN(C(=O)c2scnc2C)C3c2ccc(OC)cc2)cc1 (stereo not drawn)	–	18.4 µM (active)
COC(=O)c1ccc(NC(=O)C23CC4CC(C2)CC(n2cnc(Cl)n2)(C4)C3)cc1	–	5.8 µM (active)
CCOC(=O)C1CCN(c2ncnc3c2oc2ccc(Br)cc23)CC1	24% (inactive)	–
OC(CNCCc1ccc(Cl)cc1Cl)COc1ccccc1 (stereo not drawn)	-0.165% (inactive)	–
O=C(COc1ccc(S(=O)(=O)Nc2cccc(C(F)(F)F)c2)cc1)N1CCOCC1	-4.33% (inactive)	–
Cc1cccc(OCC(O)CN2CCN(S(=O)(=O)c3ccc(C)cc3C)CC2)c1 (stereo not drawn)	–	11.6 µM (active)
Cc1c2cnn(CC(=O)NCc3ccccn3)c(=O)c2c(C)n1Cc1ccc(Cl)cc1	-19.6% (inactive)	–

Compound	activity change, negative = inhibition	Potency
CN(C)S(=O)(=O)c1ccc(N2CCCC2)c(C(=O)Nc2ccc(Br)cc2F)c1	-7.6% (inactive)	–
CC1CC(C)CN(CCOc2cccc3ccccc23)C1 (stereo not drawn)	2.83% (inactive)	–
COc1ccc(CCN2CNc3c(c(=O)n(C)c(=O)n3C)C2)cc1OC	-11% (inactive)	–
COc1cccc(CNc2nc(C(F)(F)F)nc3ccccc23)c1	–	13 µM (active)
COc1cc(SC)ccc1C(=O)N(Cc1ccccc1)c1ccccc1	-10.4% (inactive)	–
CC1Cc2ccccc2N1S(=O)(=O)c1cccc(C(=O)NCC(c2ccco2)N2CCCC2)c1 (stereo not drawn)	1.24% (inactive)	–
Cc1c(C(=O)N2CCOCC2)[nH]c2ccc(OCc3ccccc3)cc12	–	18.4 µM (active)
Cc1ccc(Nc2nc(N3CCOCC3)nc(N3CCOCC3)n2)cc1Cl	–	0.651 µM (active)
COc1ccc(NC(=O)CN(C)CC(=O)Nc2cccc(C(F)(F)F)c2)cc1	-9.58% (inactive)	–
CCOC(=O)C1CCCN(C(=O)c2ccc(C)c(S(=O)(=O)N3CCCCC3)c2)C1 (stereo not drawn)	-20.4% (inactive)	–
O=C(CSCc1ccc(Cl)cc1)N1CCN(Cc2ccc3c(c2)OCO3)CC1	–	20.6 µM (active)
COc1cccc(CC(=O)Nc2ccc(-c3csc(C)n3)cc2)c1	-2.46% (inactive)	–
Cc1noc(C)c1C(=O)OCC(=O)/C=C1\N(C)c2ccccc2C1(C)C	10.3% (inactive)	–
O=C(CCNC(=O)c1ccc(Br)cc1)NCC(c1ccco1)N1CCCCC1 (stereo not drawn)	9.27% (inactive)	–
CCOC(=O)c1[nH]c2ccc(OC)cc2c1NC(=O)N1CCOCC1	12.1% (inactive)	–
COc1ccc(Nc2cc(C)nc(-n3nc(C)cc3C)n2)cc1	9.95% (inactive)	–
COc1cc(CNCc2ccc3c(c2)OCO3)c([N+](=O)[O-])cc1OC	-3.68% (inactive)	–
COc1ccc(N2CCN(C(=O)c3ccccc3NC(=O)C3=C(C)OCCS3)CC2)cc1	5.9% (inactive)	–
COc1ccc(OC)c(Nc2nc3ccccc3n3cnnc23)c1	–	14.6 µM (active)
CCOc1ccc(S(=O)(=O)Nc2cccc(C(=O)NCC3(N4CCCCC4)CCCCC3)c2)cc1	-6.27% (inactive)	–
CCOC(=O)[C@H]1[C@H]2COc3ccc(Cl)cc3[C@@H]2N2C(=O)c3cc(C)ccc3NC(=O)[C@@]12C	-23.2% (inactive)	–

Compound	activity change, negative = inhibition	Potency
COc1ccc(S(=O)(=O)N2CCN(CC(=O)N3CCOCC3)CC2)cc1OC	11.6% (inactive)	–
COc1ccc(C(=O)COC(=O)c2ccc([N+](=O)[O-])s2)cc1OC	12.6% (inactive)	–
Cc1ccc(C)c(Cn2nnc3c(=O)[nH]c(C(=O)Nc4ccc(F)cc4)nc32)c1	-19.3% (inactive)	–
O=C(Nc1ccc(N2CCOCC2)cc1)c1cccc(S(=O)(=O)N2CCOCC2)c1	-1.34% (inactive)	–
COc1cc(C(=O)Nc2oc(-c3ccccc3)c(-c3ccccc3)c2C#N)cc(OC)c1OC	–	23.1 µM (active)
CC1CCCCC1NCC(=O)Nc1ccccc1C(=O)Nc1ccccc1 (stereo not drawn)	-2.06% (inactive)	–
Cc1nc2ccccc2c(C)c1C(=O)c1ccc(F)cc1	–	14.6 µM (active)
COc1ccc(C(=O)Nc2nc(-c3ccc(S(=O)(=O)N4CCOCC4)cc3)cs2)cc1	–	11.6 µM (active)
COc1ccc(NC(=O)CN(Cc2ccccc2)S(C)(=O)=O)cc1OC	0.322% (inactive)	–
CC(C(=O)Nc1ccc(O)c(C(=O)O)c1)N1C(=O)/C(=C/c2cccs2)SC1=S (stereo not drawn)	10.8% (inactive)	–
O=C(CSc1ncnc2sccc12)NC1CCS(=O)(=O)C1 (stereo not drawn)	6.81% (inactive)	–
COc1cccc(CNc2ncc(-c3ccccc3)n2C)c1	-18.4% (inactive)	–
Cc1nc2ccccn2c(=O)c1NC(=O)c1cccs1	7.29% (inactive)	–
Cn1ccsc1=NC(=O)c1cc(S(=O)(=O)N2CCOCC2)ccc1Cl	10.7% (inactive)	–
CCN(C(=O)CSc1nnnn1-c1ccc(OC)cc1)C1CCS(=O)(=O)C1 (stereo not drawn)	0% (inactive)	–
Cc1sc2ncnc(SCC(=O)Nc3ccc(CN4CCCC4)cc3)c2c1C	-2.86% (inactive)	–
CCOc1ccc(CCNC(=O)CN2C(=O)NC3(CCc4ccccc43)C2=O)cc1OCC (stereo not drawn)	0.584% (inactive)	–
Cc1cc(N/N=C/c2ccccc2F)c2ccccc2n1	4.96% (inactive)	–
O=C(CCN1C(=O)c2ccccc2C1=O)Nc1ccncc1	0% (inactive)	–
COC(=O)c1c(NC(=O)CCCC(=O)O)sc2c1CCCCC2	6.79% (inactive)	–
CCCN1C2CCCC1CC(NC(=O)c1cccc(OC)c1)C2 (stereo not drawn)	-8.9% (inactive)	–
